Screening results as filed in PubChem BioAssay.
D3 antag: qHTS of D3 Dopamine Receptor Antagonist: qHTS | D(3) dopamine receptor (Homo sapiens), P35462 | D3R cells, DiscoveRx beta-arrestin luminescence, antagonist mode; active compounds read low | max response, negative = inhibition, % | 360,000 tested, 2.5% active; in the data active means max response below about -50%; inconclusive means no clear call, values can overlap the other calls; further: on the % scale 0 is the no-effect control and ±100 the full control effect
Target sequence (P35462 whole entry, looked up): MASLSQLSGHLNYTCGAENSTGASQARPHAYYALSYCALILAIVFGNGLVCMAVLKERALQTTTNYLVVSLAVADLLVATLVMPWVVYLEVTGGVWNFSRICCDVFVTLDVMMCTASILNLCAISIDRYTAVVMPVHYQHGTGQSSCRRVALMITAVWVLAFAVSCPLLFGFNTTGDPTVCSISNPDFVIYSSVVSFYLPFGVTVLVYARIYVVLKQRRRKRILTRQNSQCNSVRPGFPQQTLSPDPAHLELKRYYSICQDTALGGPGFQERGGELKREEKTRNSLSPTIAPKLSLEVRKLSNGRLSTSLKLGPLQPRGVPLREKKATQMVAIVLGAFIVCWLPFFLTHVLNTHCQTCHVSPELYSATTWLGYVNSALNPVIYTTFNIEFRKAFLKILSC
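Cells expressing the human receptor were seeded at 1500 cells/well, incubated overnight at 37 degrees C in 5% CO2, then exposed to library compounds with dopamine controls for 90 minutes at 37 degrees C before luminescent detection.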
DRD3 agonist: qHTS of D3 Dopamine Receptor Agonist: qHTS; max activation, %; AID 652048, 2013; 410,000 tested, 0.58% active; D(3) dopamine receptor (Homo sapiens), P35462; D3R DiscoveRx beta-arrestin cells, luminescence, 90 min; in the data active means max activation above about 30%; further: 0% is about no effect
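Agonist mode: compounds and dopamine controls were applied to plated cells for 90 min at 37 degrees C after an overnight attachment at 1500 cells/well. Luminescent read-out followed 30 - 60 minutes at room temperature with DiscoveRx detection reagent.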
Nrf2 activator: qHTS of Nrf2 Activators | Potency, µM (top dose mostly 46.1 µM), for the others: at the highest dose activation, most hits filed as activators | AREc32 ARE-luciferase reporter (MCF7-derived line), luminescence, 24 h | 410,000 tested, 0.31% active; further: potency means the concentration at half of the fitted maximal effect; % of control where 0% means no effect; nearly all actives have a fitted effect of over 65% in size
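AREc32 cells carrying an ARE-driven firefly luciferase reporter were seeded at 1000 cells/well in OPTI-MEM with 5% FBS, then exposed to compound for 24 hr at 37 deg C. Luminescence was read with Steady-Glo after 30 min at RT.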
Glioma ERSR ind: qHTS for Inducers of the Endoplasmic Reticulum Stress Response (ERSR) in Human Glioma: qHTS; U87-MG GRP78 promoter luciferase reporter, 16 h; Potency, µM, for inactives: at the top dose activation, usual class: activators; 420,000 tested, 0.02% active; further: potency means the concentration at half of the fitted maximal effect; series mostly up to about 76 µM; % of control where 0% means no effect; nearly all actives have a fitted effect of over 35% in size
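Stably transfected U87-MG glioma cells carrying a GRP78-based luciferase sensor; 16 h compound incubation. Luminescence end-point read 10 min after Bright-Glo addition at room temperature.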
The depositor's hits bear a star; ? = inconclusive; · = not tested or not shown; [ ] = another dose, or the depositor's remark. A selection: hits, their analogues and other compounds. The true share with any hit is near 3%. Unless noted, the call rests on the fitted dose curve; in most records, active means well fitted curve in the direction sought with a large enough effect; inconclusive means small, poorly fitted or top-dose-only effect, or another doubt; inactive means no such curve, though single readings can be large; an effect the other way counts as inactive or inconclusive.

SMILES | D3 antag | DRD3 agonist | Nrf2 activator | Glioma ERSR ind
O=C(CSc1nc(-c2ccc(F)cc2)cc(C(F)(F)F)n1)NCc1ccccc1 | · | -8.2 | -1.1% | -3.3%
CCN(CC)c1ccc(C(=O)NNC(=O)CCl)cc1 | -125.6* | -35.1 | ? | 1.9%
Cc1cnc(SCc2ccccn2)nc1C1CCCN(C(=O)c2ccc(-c3ccccc3F)cc2)C1 (centres undefined) | · | · | · | 0.3%
CC(C)CNc1ncnc2oc(-c3ccco3)c(-c3ccco3)c12 | · | · | · | -3.0%
OCCC1CN(Cc2cc(F)ccc2F)CCN1CCCc1ccccc1 (centres undefined) | -85.6* | -17.7 | 1.9% | -0.7%
O=C(NC1CCSc2ccccc21)c1ccc([N+](=O)[O-])cc1 (centres undefined) | 8.0 | -12.1 | -0.5% | 0.7%
Cc1cc(NC(=O)CCC(=O)N(CCC(C)C)C(C(=O)NCC2CCCO2)c2ccccc2C)no1 (centres undefined) | -0.8 | 40.7* | -0.3% | -1.9%
CC(C(=O)O)C1CCC2C3CC=C4CC(O)CC[C@@]4(C)C3CC[C@]12C (some centres undefined) | · | · | · | -3.0%
CCc1nnc(NC(=O)CSc2ncnc3scc(-c4ccc(C)cc4)c23)s1 | 29.9 | 51.4* | 0.1% | -2.0%
CCCCCOc1ccc(Br)cc1/C(C)=N/NC1=NCCN1 | ? | -6.6 | 0.7% | -13.0%
O=C(Nc1cccc(Br)c1)N1CCN2CCCCC2C1 (centres undefined) | · | -9.7 | 9.5% | 0.1%
COc1ccccc1CNC(=O)CSc1ncc(C(=O)Nc2ccccc2)c(=O)n1C | -68.7* | -9.7 | 3.5% | 4.9%
CC(=O)/C=C/c1ccc2c(c1)S(=O)(=O)N(C1CCCC1)[C@H]2CC(C)=O | · | · | · | -11.8%
CC1=C(C(N)=O)C(c2ccccc2)n2nc(-c3ccncc3)nc2N1 (centres undefined) | -9.5 | -1.4 | -0.1% | -5.5%
O=c1cc(CN2CCOCC2)c2c(ccc3ccccc32)o1 | 25.4 | 3.4 | 0.1% | -3.0%
O=C(NCC1CCC2(CCN(Cc3cccc4ncccc34)CC2)O1)c1ccccc1 (centres undefined) | · | · | · | -4.6%
CCCn1c(COc2cccc(C)c2)nc2ccccc21 | · | 40.6* | 16.2% | -4.0%
COc1cc2[nH]c(C(=O)NCc3ccccc3)cc2c(OC)c1OC | -105.4* | -9.6 | -0.1% | 0.4%
CCOC(=O)N1CCc2c(sc(NCc3cccs3)c2C(=O)Nc2cc(Cl)ccc2OC)C1 | · | -3.9 | 18.5% | -2.2%
COC(=O)CN1C(=O)[C@H]2[C@@H](c3ccc(C)o3)N3C(=O)CN(Cc4ccccn4)C(=O)[C@@]3(Cc3ccccc3)[C@H]2C1=O | 39.4 | 39.1* | -0.6% | -1.8%
COc1cc(OC)c2nc(-c3cc4c(c(OC)c3)OCCN(C(=O)C(C)c3n[nH]c(=O)c5ccccc35)C4)cc(C)c2c1 (centres undefined) | · | · | · | -2.7%
COc1ccc(C(=O)NCC(c2ccco2)N(C)C)cc1S(=O)(=O)NCc1ccc(Cl)cc1 (centres undefined) | -96.5* | -20.7 | 4.1% | 0.1%
CC(O)[C@@H]1NC(=O)[C@H](CCCCN)NC(=O)[C@@H](Cc2c[nH]c3ccccc23)NC(=O)[C@H](Cc2ccccc2)NC(=O)[C@@H](NC(=O)[C@H](N)Cc2ccccc2)CSSC[C@@H](C(=O)N[C@H](CO)[C@@H](C)O)NC1=O (some centres undefined) | · | 1.5 | · | ·
O=C1NC(CCc2ccccc2)C(=O)N1CCOc1ccccc1 (centres undefined) | -22.3 | -8.4 | -0.4% | -3.5%
CCOC(=O)CN1C(=O)C(C)(C)Oc2ccc(C(=O)Nc3ccccc3OC)cc21 | -95.3* | 3.1 | -0.9% | -2.7%
Cc1ccc(C(=O)NC(=S)N2CCN(c3ccc([N+](=O)[O-])cc3)CC2)cc1 | -52.6* | -23.4 | -0.7% | 0.8%
C=CCc1ccccc1OCCNCCCOC | -102.1* | -26.3 | 0.0% | -4.2%
CCOc1ccc2nc(N(CCN(C)C)C(=O)c3cc4ccccc4cc3OC)sc2c1 | ? | -5.5 | 4.6% | -4.0%
CCOC(=O)c1ccc(NC(=O)C2Cc3ccccc3CN2S(=O)(=O)c2ccc(Cl)cc2)cc1 (centres undefined) | · | -5.0 | -1.0% | ·
O=C(/C=C/c1cccc([N+](=O)[O-])c1)c1cccs1 | -57.5* | -14.3 | 15.8µM* | ?
